SMILES strings stand for the structures. The panel holds about 83,000 compounds, 20% with a hit somewhere; the sample as a whole holds those more often.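 Step 1: grow cells in 96-well plates. Step 2: add test compound at a single concentration. Step 3: incubate 48 h. Step 4: record percent growth.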 Activity calls are given as the source filed them. Rule for the calls: active = growth percent below 10; inactive = the rest.

The experiment relates to HL-60(TB) leukemia. The experiment can be described thus: NCI-60 one-dose screen, 48 h (100 = growth as untreated, 0 = no growth, -100 = all killed). The following applies: 10 µM unless noted.
Take `O=S(=O)(c1ccccc1)N1CCCN(c2nc(-c3ccccc3)nc3nc(-c4ccccc4)oc23)CC1`: the growth was 102% (inactive). Next, `O=Cc1c[nH]c2ccc(-c3csc4ccccc34)cc12`: 3.68% (active); `O=C1/C(=C\c2cccn2Cc2ccccc2)c2ccccc2N1c1c(Cl)cccc1Cl`: 71% (inactive); `NS(=O)(=O)c1ccc(NC(=O)/C(=C\c2ccc(Cl)cc2Cl)NC(=O)c2ccccc2)cc1`: 84.8% (inactive).

On to `CC(C)(c1ccc(OCC(O)CNCc2ccco2)cc1)c1ccc(OCC(O)CNCc2ccco2)cc1` (stereo not given), for which the growth was 63.9% (inactive). The value for `COc1ccc(NCc2cn(-c3ccc(C(=O)O)cc3)nc2-c2ccc(C(=O)O)cc2)cc1C(F)(F)F` was 118% (inactive). For `Cc1ncc(C(=O)Nc2ccc(CN3CCN(C)CC3)c(C(F)(F)F)c2)cc1C#Cc1cnc(N)c2ccc(C#N)cc12`, the growth was 13.2% (inactive).

`Cn1cc(-c2csc(-c3cn(C(=O)OC(C)(C)C)c4ccccc34)n2)c2ccnc(Cl)c21`: the growth is 67.5% (inactive).

Take `Nc1ncnc(Nc2ccc(C(F)(F)F)cc2)n1`: the growth was 89.2% (inactive). In the case of `ICCC(c1ccccc1)(c1ccccc1)c1ccccc1`, the growth is 43.4% (inactive). Next, `C#Cc1ccc(-n2c(/C=C/c3cc(OC)cc(OC)c3)nc3ncccc3c2=O)cc1`: 68.1% (inactive); `COc1ccc2nc(SCC(=O)Nc3ccccc3C)[nH]c2c1`: 100% (inactive). On to `O=C(NCc1ccco1)C1CN(c2ccc(Cl)cc2)N(c2ccc(Cl)cc2)C1=O` (stereo not given), for which the growth is 5.03% (active). The value for `Cc1nc2ccccc2n1C(=O)C[C@@H]1NC(=S)NC1=O` was 101% (inactive). For `O=C1/C(=C\c2ccc(F)cc2)CN(C(=O)c2ccccc2)C/C1=C\c1ccc(F)cc1`, the growth was 25.6% (inactive). Next, `O=C1/C(=C/c2ccccc2)COc2ccc(O)cc21`: 33.9% (inactive). The value for `COc1ccc(NC(=O)CSc2nnc(-c3cc(-c4ccccc4)nc4ccccc34)n2-c2ccccc2)cc1` was 105% (inactive); that for `C=C1C(=O)O[C@H]2[C@H]1CC/C(COC(=O)CSCC(=O)OC/C1=C/CC[C@@]3(C)O[C@H]3[C@H]3OC(=O)C(=C)[C@@H]3CC1)=C\CC[C@@]1(C)O[C@@H]21` was -42% (active); that for `CN(C)CC(C)(CN(C)C)C(=O)/C=C/c1c(Cl)cccc1Cl` was -5.28% (active). The value for `COc1ccc(C(=O)c2ccccc2CN2C(=O)c3ccccc3C2=O)cc1` was 103% (inactive).

On to `CC[N+](C)(C)N`, for which the growth is 103% (inactive). Take `Cc1ccc(Nc2cc(=S)nc(N)[nH]2)cc1C`: the growth was 92.6% (inactive). The value for `CSc1nc(N)c2c(n1)N(C)C=NS2(=O)=O` was 124% (inactive); that for `COc1ccc(/C(C)=C(\c2ccc(Cl)cc2)c2ccc(OCCN3CCCCC3)cc2)cc1` was 32.8% (inactive); that for `Cc1cc(Nc2nc(-c3ccc(F)cc3)nc3ccccc23)n[nH]1` was 39% (inactive). The value for `Nc1ccc(Cl)c([N+](=O)[O-])c1` was 118% (inactive). Consider `CCOC(=O)c1nc(Nc2cc(C)[nH]n2)c2ccccc2n1`, for which the growth is 106% (inactive).

As to `CN(Cc1ccccc1)c1nc(Cl)c(C2CC(c3ccccc3)=NN2c2ccccc2)s1` (stereo not given), the growth is 100% (inactive). In the case of `CN([N-]C(=O)CC(=O)[N-]N(C)C(=S)c1ccccc1)C(=S)c1ccccc1.[Cu+2]`, the growth is -15.6% (active).

Consider `O=S(=O)(Nc1cccc(Cl)c1)c1ccc(-c2cnc(C3CC3)o2)cc1`, for which the growth is 2.04% (active). Next, `Cc1ccc(-c2nc(C#N)c(S(=O)(=O)N(C)CCO)o2)cc1`: -18.1% (active); `Clc1cc(Cl)c2nc(-c3ccc(-c4ccc(/C=N/NC5=NCCN5)cc4)s3)cn2c1`: 98.4% (inactive); `C=C(c1ccc(C(=O)O)c(F)c1)c1cc2c(cc1C)C(C)(C)CCC2(C)C`: 97.2% (inactive). Next, `Oc1ccc(Cl)cc1C(c1cc(Cl)ccc1O)C(Cl)(Cl)Cl`: 69% (inactive); `CCCCCCN(CCCCCC)CC(O)c1cccc2ccc(Cl)cc12` (stereo not given): 69.5% (inactive); `O=C(Oc1ccc([N+](=O)[O-])cc1)c1ccc(CBr)cc1`: 71.8% (inactive). The value for `COc1cc(/C=C/C(=O)c2cccc(-n3cc(-c4ccccc4)[nH]c3=O)c2)ccc1O` was 3.49% (active). As to `C#Cc1cccc(NC(=O)C2CCCN(C(=O)CCl)C2)c1` (stereo not given), the growth is 34% [8.25 µM] (inactive). The value for `Cc1cc(-c2noc(C(F)(F)F)n2)ccc1N1CCN(c2cc(C(=O)N(C)C)no2)CC1` was 49.7% (inactive). The value for `N#CC1c2ccccc2-c2ccccc2N1C(=O)c1ccccc1` (stereo not given) was 21.6% (inactive).

These data come from PubChem BioAssay (NCI).
